Legend:
Assay in all cases: DAPPL (digital affinity profiling via proximity ligation, sequencing); 10 mM Tris-HCl pH 7.5, 50 mM NaCl, 1 mM DTT, 4% glycerol, room temperature, 30 min; GST-TFs on glutathione beads, 16-mer random dsDNA library, 0.1% formaldehyde crosslink after washing; high values mean tight binding
[1] = biological target: T1, FLI1 (Homo sapiens, UniProt Q01543 1-452); conditions: protein: recombinant; tags: N-terminal GST; dsDNA, one strand shown
T1 sequence: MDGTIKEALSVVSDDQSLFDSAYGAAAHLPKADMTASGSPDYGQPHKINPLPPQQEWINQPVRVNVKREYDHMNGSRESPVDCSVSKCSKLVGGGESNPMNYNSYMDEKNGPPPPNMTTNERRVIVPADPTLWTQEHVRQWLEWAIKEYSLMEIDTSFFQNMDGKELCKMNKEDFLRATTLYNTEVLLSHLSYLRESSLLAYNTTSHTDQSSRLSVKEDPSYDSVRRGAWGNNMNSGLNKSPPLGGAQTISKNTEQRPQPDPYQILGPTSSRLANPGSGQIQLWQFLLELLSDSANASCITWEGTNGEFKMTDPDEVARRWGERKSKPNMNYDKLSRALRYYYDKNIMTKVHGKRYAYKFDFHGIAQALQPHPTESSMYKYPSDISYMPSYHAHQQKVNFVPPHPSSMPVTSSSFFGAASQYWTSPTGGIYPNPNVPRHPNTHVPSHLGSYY
How it was run: (§1)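 Binding signal is defined as a hexamer's read frequency for one factor over its frequency for the tag-only sample. To obtain reads, GST-fused human transcription factors were expressed in yeast, captured on glutathione beads, barcoded with DNA and pooled with that sample. Pools met 200 nmole of a 16-mer random double-stranded DNA library in Tris/NaCl/DTT/glycerol buffer for 30 min at room temperature before washing, 0.1% formaldehyde crosslinking, proximity ligation (BsaI/T4 ligase, 1 h, 37 °C), PCR and Illumina NextSeq500 sequencing.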

[2] = biological target: T2, ELK1 (Homo sapiens, UniProt P19419 1-428); conditions: protein: recombinant; tags: N-terminal GST; dsDNA, one strand shown
T2 sequence: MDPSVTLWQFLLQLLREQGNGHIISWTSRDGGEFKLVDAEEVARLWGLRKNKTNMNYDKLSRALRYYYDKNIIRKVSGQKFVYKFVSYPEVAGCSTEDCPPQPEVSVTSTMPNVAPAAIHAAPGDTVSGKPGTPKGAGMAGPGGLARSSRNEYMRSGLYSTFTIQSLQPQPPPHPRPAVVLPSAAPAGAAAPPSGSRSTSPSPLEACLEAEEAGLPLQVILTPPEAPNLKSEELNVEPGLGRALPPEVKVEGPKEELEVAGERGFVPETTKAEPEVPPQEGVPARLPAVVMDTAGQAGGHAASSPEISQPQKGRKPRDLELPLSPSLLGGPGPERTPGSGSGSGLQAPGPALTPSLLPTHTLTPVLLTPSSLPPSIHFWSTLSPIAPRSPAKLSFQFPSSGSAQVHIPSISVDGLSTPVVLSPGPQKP
How it was run: as §1

[3] = biological target: T3, GABPA (Homo sapiens, UniProt Q06546 1-454); conditions: protein: recombinant; tags: N-terminal GST; dsDNA, one strand shown
T3 sequence: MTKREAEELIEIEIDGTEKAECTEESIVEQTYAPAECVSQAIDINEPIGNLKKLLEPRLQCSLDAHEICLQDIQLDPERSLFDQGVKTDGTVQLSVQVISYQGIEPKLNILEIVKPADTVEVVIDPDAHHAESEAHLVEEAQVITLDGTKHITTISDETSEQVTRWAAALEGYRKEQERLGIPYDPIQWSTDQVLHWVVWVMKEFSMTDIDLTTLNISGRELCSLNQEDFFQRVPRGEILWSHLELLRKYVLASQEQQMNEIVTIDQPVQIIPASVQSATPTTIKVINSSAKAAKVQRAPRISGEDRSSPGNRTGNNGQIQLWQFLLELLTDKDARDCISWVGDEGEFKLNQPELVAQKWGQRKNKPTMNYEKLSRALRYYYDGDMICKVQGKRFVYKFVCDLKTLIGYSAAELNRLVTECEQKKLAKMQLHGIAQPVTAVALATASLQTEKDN
How it was run: as §1

[4] = biological target: T4, ERG (Homo sapiens, UniProt P11308 1-479); conditions: protein: recombinant; tags: N-terminal GST; dsDNA, one strand shown
T4 sequence: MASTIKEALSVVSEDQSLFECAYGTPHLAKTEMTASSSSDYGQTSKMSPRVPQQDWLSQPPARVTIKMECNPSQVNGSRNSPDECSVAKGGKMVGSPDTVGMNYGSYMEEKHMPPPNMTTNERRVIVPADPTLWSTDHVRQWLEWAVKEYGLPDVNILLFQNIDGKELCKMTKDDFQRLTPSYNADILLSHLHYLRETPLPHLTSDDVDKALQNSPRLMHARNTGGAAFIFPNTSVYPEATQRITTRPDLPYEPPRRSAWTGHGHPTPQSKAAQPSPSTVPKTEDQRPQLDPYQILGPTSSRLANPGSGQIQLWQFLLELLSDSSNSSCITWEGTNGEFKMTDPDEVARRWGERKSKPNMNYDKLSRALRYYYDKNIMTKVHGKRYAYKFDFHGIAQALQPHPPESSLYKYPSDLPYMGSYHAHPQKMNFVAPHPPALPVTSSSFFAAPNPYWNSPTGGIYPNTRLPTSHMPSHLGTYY
How it was run: as §1

[5] = biological target: ELF1 (Homo sapiens, UniProt P32519 1-619); conditions: protein: recombinant; tags: N-terminal GST; dsDNA, one strand shown
How it was run: as §1

[6] = biological target: T5, EHF (Homo sapiens, UniProt Q9NZC4 1-300); conditions: protein: recombinant; tags: N-terminal GST; dsDNA, one strand shown
T5 sequence: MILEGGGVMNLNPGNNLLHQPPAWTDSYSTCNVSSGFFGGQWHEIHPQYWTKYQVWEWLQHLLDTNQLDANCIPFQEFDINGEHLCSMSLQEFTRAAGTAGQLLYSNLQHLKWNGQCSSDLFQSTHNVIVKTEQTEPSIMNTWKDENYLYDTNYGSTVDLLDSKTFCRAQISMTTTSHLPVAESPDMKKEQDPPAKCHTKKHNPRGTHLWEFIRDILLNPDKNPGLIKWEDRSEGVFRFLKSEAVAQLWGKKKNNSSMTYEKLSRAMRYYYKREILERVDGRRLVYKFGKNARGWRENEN
How it was run: as §1

[7] = biological target: SPI1 (Homo sapiens, UniProt P17947 1-270); conditions: protein: recombinant; tags: N-terminal GST; dsDNA, one strand shown
How it was run: as §1

[8] = biological target: SPIB (Homo sapiens, UniProt Q01892 1-262); conditions: protein: recombinant; tags: N-terminal GST; dsDNA, one strand shown
How it was run: as §1

[9] = biological target: T6, ELK3 (Homo sapiens, UniProt P41970 1-407); conditions: protein: recombinant; tags: N-terminal GST; dsDNA, one strand shown
T6 sequence: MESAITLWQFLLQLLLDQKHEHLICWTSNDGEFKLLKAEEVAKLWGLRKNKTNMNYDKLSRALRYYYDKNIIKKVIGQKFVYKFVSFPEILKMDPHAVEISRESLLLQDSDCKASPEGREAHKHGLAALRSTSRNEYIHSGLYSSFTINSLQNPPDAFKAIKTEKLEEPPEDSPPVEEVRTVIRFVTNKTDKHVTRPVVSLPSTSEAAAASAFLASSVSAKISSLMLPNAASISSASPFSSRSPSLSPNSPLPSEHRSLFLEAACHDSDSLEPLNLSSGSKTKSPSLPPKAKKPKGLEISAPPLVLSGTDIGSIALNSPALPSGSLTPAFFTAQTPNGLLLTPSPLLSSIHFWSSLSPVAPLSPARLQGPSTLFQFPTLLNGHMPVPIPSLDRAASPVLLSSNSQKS
How it was run: as §1

[10] = biological target: T7, FEV (Homo sapiens, UniProt Q99581 1-238); conditions: protein: recombinant; tags: N-terminal GST; dsDNA, one strand shown
T7 sequence: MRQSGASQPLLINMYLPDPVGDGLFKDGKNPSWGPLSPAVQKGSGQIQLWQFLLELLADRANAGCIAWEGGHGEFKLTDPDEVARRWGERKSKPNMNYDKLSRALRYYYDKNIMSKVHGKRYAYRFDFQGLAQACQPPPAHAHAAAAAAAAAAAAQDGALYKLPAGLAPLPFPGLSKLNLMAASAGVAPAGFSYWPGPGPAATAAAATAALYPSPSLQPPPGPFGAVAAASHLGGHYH
How it was run: as §1

[11] = biological target: ETV5 (Homo sapiens, UniProt P41161 1-510); conditions: protein: recombinant; tags: N-terminal GST; dsDNA, one strand shown
How it was run: as §1

[12] = biological target: HSF1 (Homo sapiens, UniProt Q00613 1-529); conditions: protein: recombinant; tags: N-terminal GST; chain copies: 3; dsDNA, one strand shown
How it was run: as §1

[13] = biological target: T8, SPIC (Homo sapiens, UniProt Q8N5J4 1-248); conditions: protein: recombinant; tags: N-terminal GST; dsDNA, one strand shown
T8 sequence: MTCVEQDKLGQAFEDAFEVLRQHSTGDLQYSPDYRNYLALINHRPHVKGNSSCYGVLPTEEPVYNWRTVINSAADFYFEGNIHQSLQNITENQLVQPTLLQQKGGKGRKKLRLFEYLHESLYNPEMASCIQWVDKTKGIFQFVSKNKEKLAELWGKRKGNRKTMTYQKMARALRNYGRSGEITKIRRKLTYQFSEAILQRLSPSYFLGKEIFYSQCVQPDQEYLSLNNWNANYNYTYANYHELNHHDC
How it was run: as §1

[14] = biological target: ELF4 (Homo sapiens, UniProt Q99607 1-663); conditions: protein: recombinant; tags: N-terminal GST; dsDNA, one strand shown
How it was run: as §1

[15] = biological target: T9, ELK4 (Homo sapiens, UniProt P28324-2 1-405); conditions: protein: recombinant; tags: N-terminal GST; dsDNA, one strand shown
T9 sequence: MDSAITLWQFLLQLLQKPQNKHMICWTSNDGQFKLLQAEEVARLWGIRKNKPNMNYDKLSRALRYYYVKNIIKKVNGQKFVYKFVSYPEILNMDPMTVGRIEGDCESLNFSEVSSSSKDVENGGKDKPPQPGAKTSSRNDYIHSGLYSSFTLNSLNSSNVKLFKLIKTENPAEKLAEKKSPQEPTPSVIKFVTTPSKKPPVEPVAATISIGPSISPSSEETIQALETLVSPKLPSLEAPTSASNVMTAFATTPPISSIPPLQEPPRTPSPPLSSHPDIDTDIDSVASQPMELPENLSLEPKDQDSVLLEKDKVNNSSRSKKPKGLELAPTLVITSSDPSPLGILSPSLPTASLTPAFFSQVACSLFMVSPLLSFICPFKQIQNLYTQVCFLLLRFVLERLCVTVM
How it was run: as §1

[16] = biological target: T10, ETV2 (Homo sapiens, UniProt O00321 1-342); conditions: protein: recombinant; tags: N-terminal GST; dsDNA, one strand shown
T10 sequence: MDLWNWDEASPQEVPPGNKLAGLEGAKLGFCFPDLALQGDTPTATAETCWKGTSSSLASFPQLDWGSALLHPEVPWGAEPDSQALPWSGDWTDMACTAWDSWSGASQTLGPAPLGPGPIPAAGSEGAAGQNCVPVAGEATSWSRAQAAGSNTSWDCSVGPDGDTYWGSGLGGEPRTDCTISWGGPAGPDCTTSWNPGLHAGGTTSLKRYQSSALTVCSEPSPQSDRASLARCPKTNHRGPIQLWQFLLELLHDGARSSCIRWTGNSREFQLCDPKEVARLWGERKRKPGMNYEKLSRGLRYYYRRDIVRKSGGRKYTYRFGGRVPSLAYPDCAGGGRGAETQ
How it was run: as §1

[17] = biological target: T11, ELF3 (Homo sapiens, UniProt P78545 1-371); conditions: protein: recombinant; tags: N-terminal GST; dsDNA, one strand shown
T11 sequence: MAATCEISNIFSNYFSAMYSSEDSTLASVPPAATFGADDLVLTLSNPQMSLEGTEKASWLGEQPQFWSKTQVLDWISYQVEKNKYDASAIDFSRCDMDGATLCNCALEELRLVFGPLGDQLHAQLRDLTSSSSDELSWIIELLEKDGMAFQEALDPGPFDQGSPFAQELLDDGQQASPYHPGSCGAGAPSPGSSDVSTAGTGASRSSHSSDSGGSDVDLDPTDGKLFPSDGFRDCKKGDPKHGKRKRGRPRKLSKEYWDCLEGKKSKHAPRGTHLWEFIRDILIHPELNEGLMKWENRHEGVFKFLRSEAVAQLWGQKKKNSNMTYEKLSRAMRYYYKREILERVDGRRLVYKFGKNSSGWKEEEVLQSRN
How it was run: as §1

[18] = biological target: CRX (Homo sapiens, UniProt O43186 1-299); conditions: protein: recombinant; tags: N-terminal GST; dsDNA, one strand shown
How it was run: as §1

[19] = biological target: ETV1 (Homo sapiens, UniProt P50549 1-477); conditions: protein: recombinant; tags: N-terminal GST; dsDNA, one strand shown
How it was run: as §1

Chain of HSF1 (Q00613 whole entry): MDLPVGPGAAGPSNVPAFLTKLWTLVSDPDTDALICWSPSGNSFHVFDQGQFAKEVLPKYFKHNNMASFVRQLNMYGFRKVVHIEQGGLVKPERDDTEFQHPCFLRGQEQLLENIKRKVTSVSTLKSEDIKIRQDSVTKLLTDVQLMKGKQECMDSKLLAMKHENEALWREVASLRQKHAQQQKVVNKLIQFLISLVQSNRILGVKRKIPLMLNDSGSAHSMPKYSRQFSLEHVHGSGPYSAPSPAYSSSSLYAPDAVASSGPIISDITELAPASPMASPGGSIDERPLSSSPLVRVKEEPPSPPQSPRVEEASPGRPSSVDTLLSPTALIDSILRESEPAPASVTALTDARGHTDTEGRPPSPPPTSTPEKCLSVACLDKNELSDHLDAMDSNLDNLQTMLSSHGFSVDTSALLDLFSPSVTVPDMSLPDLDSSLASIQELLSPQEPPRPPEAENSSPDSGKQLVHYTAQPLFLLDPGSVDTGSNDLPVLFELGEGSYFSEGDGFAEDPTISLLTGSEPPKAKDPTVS
Chain of ELF1 (P32519 whole entry): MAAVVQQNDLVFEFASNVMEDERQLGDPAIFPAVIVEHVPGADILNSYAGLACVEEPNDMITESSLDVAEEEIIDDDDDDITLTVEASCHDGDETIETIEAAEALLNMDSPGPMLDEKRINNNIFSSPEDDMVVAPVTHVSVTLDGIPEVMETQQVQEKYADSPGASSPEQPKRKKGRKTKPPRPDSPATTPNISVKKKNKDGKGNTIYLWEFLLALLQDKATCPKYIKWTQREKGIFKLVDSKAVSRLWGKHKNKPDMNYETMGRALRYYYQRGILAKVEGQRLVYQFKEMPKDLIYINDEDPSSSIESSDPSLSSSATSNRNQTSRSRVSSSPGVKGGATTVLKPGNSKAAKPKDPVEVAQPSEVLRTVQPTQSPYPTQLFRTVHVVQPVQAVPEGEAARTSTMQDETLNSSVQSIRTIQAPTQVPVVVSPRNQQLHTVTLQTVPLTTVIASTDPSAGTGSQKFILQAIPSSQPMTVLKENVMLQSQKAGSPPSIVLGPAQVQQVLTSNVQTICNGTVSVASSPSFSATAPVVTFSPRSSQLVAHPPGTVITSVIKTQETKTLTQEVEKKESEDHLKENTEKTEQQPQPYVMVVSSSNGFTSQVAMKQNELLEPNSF
Chain of ETV5 (P41161 whole entry): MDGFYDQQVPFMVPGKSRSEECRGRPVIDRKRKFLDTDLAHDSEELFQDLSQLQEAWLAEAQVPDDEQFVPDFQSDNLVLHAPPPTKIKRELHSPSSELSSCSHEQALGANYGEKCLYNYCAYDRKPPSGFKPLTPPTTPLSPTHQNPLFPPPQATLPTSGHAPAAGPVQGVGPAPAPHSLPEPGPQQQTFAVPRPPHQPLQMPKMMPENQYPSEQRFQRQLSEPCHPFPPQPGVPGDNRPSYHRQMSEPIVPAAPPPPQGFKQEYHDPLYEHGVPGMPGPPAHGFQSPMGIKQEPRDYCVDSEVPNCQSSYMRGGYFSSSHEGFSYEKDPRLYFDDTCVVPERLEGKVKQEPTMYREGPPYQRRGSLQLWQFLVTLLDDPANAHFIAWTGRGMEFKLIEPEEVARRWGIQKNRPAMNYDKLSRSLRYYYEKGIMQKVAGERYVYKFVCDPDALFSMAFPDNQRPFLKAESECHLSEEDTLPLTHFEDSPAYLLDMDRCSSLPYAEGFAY
Chain of ETV1 (P50549 whole entry): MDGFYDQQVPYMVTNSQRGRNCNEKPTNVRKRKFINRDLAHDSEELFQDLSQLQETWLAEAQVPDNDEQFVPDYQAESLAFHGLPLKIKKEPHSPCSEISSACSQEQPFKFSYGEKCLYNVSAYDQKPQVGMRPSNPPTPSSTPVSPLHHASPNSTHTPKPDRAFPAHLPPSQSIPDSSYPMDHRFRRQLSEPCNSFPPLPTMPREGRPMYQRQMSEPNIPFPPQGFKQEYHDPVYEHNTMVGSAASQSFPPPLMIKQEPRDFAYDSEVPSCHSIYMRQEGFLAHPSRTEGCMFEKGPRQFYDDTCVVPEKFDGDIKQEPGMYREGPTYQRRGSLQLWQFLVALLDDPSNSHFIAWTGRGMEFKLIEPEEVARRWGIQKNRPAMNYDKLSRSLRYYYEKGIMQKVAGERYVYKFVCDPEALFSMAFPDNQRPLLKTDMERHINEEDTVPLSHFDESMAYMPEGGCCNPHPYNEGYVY
Chain of SPIB (Q01892 whole entry): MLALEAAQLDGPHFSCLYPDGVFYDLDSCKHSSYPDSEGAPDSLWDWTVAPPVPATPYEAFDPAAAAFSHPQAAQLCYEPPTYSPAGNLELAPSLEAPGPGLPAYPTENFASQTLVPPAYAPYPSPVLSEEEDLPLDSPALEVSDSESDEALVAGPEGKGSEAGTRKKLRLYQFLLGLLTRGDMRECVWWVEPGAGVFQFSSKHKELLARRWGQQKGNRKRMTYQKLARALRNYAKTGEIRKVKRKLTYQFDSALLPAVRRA
Chain of ELF4 (Q99607 whole entry): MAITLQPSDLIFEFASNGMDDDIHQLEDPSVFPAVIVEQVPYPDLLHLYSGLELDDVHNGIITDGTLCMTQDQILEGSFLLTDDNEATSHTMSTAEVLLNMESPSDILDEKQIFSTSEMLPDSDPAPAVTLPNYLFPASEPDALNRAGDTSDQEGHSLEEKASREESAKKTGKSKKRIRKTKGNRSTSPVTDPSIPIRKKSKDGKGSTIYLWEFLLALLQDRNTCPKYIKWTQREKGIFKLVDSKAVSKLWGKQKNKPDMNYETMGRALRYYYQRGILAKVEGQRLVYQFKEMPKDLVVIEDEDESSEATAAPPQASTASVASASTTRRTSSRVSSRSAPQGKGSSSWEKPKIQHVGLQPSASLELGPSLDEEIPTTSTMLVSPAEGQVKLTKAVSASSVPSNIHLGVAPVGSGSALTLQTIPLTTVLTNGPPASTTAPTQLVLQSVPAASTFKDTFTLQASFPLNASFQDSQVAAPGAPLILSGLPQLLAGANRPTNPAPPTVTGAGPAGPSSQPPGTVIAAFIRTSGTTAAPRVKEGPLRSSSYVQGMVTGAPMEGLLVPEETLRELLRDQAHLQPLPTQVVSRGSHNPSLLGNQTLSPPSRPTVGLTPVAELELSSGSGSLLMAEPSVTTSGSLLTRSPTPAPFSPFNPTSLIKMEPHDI
Chain of CRX (O43186 whole entry): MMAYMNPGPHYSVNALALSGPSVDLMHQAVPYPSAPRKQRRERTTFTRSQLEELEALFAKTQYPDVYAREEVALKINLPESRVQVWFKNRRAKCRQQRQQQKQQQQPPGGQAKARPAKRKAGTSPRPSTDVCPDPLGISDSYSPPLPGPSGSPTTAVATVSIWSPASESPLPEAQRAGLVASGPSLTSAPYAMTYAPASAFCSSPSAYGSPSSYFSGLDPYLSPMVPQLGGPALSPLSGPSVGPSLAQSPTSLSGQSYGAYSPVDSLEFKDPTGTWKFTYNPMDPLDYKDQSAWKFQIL

AACATA was tested, and the binding signal [1] was 1.23 fold enrichment (6-mer frequency, TF over GST control), the binding signal [2] was 1.26 fold enrichment (6-mer frequency, TF over GST control) and the binding signal [3] was 1.29 fold enrichment (6-mer frequency, TF over GST control). For the same sequence, the binding signal [4] was 1.26 fold enrichment (6-mer frequency, TF over GST control), the binding signal [5] was 1.28 fold enrichment (6-mer frequency, TF over GST control) and the binding signal [6] was 1.31 fold enrichment (6-mer frequency, TF over GST control). For the same sequence, the binding signal [7] was 1.21 fold enrichment (6-mer frequency, TF over GST control), the binding signal [8] was 1.22 fold enrichment (6-mer frequency, TF over GST control) and the binding signal [9] was 1.25 fold enrichment (6-mer frequency, TF over GST control). The binding signal [10] was 1.2 fold enrichment (6-mer frequency, TF over GST control), the binding signal [11] was 1.31 fold enrichment (6-mer frequency, TF over GST control) and the binding signal [12] was 1.36 fold enrichment (6-mer frequency, TF over GST control). The binding signal [13] was 1.37 fold enrichment (6-mer frequency, TF over GST control), the binding signal [14] was 1.3 fold enrichment (6-mer frequency, TF over GST control) and the binding signal [15] was 1.16 fold enrichment (6-mer frequency, TF over GST control). The binding signal [16] was 1.38 fold enrichment (6-mer frequency, TF over GST control), the binding signal [17] was 1.36 fold enrichment (6-mer frequency, TF over GST control) and the binding signal [18] was 1.3 fold enrichment (6-mer frequency, TF over GST control). The binding signal [19] was 1.21 fold enrichment (6-mer frequency, TF over GST control).

Source: PMC7862700, “An all-to-all approach to the identification of sequence-specific readers for epigenetic DNA modifications on cytosine”
